A selection: hits, their analogues and other compounds. The true share with any hit is near 2.4%.
Cruzain inh Det: cruzain (T. cruzi) inhibition with detergent; P25779; purified cruzain, Z-FR-AMC fluorescence, 0.01% Triton; Potency, µM, for the others: max response, negative = inhibition, most hits filed as inhibitors; 0.43% of 200,000 active;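 further: plate controls were neutral wells for no effect and buffer without enzyme for full effect; nearly all actives have a fitted effect of over 40% in size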
Target sequence (P25779 123-467 limits assumed): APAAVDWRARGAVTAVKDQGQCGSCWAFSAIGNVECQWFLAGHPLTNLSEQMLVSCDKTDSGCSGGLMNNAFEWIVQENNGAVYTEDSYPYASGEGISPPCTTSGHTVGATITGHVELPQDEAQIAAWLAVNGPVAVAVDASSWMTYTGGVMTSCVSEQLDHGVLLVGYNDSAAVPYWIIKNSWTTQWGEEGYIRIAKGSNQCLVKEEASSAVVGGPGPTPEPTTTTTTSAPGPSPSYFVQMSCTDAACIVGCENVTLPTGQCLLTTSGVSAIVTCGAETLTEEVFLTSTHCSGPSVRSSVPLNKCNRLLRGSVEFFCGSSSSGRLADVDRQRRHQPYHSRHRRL
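Steps: dispense cruzain (1.5 nM final) in acetate buffer pH 5.5 with DTT and 0.01% Triton X-100; pin-transfer compounds; incubate 15 min RT; add Z-FR-AMC (2 uM final); read fluorescence every 30 s, using the 60 s intensity change.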
Cruzain inh noDet: inhibitors of Trypanosoma cruzi cruzain without detergent. purified cruzain, Z-FR-AMC fluorescence, no detergent. P25779. 2.3% of 200,000 active. Potency, µM, for inactives: max response, negative = inhibition, actives largely listed as inhibitors;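 further: plate controls were enzyme without inhibitor for no effect and buffer without enzyme for full effect; nearly all actives have a fitted effect of over 40% in size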
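Detergent-free condition (0.00005% Triton X-100) in acetate buffer pH 5.5 with DTT. 1.5 nM enzyme and compound were pre-mixed 15 min, then 2 uM Z-FR-AMC substrate added; reaction progress from fluorescence change between first and third reads (60 s).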
The depositor's hits bear a star; ? = inconclusive. The call rests on the fitted dose curve; in most records, active means well fitted curve in the direction sought with a large enough effect; inconclusive means small, poorly fitted or top-dose-only effect, or another doubt; inactive means no such curve, though single readings can be large; an effect the other way counts as inactive or inconclusive. Potency means the concentration at half of the fitted maximal effect.

SMILES | Cruzain inh Det | Cruzain inh noDet
CCOC(=O)C1=c2s/c(=C\c3cccnc3)c(=O)n2C(N)=C(C(=O)OC)C1c1cccnc1 (stereo not drawn) | -8% | 14%
COc1ccc(-c2cc(-c3ccccc3)nc(SCC(=O)Nc3nccs3)c2C#N)cc1 | -8% | 7.9µM*
Fc1ccccc1/C=N/NC(=S)Nc1ccc(Cl)cc1Cl | 1% | 10µM*
Cc1cccc2cc(COC(=O)C3CCCCC3)c(=O)[nH]c12 | 2% | -6%
CCCOc1cc(N(CC)CC)ccc1/C=C(/C#N)c1nc2ccc(C)cc2[nH]1 | -2% | 20µM*
Cc1cc(Nc2cccc(C(F)(F)F)c2)n2nc(C)nc2n1 | -1% | -4%
CC1CN(C(=O)Nc2ccc(C(=O)NCCc3ccccc3)cc2)c2ccccc2S1 (stereo not drawn) | 4% | -5%
COc1ccc(-c2nnc(SCC(=O)Nc3sc4c(c3C#N)CCCC4)n2-c2ccccc2)cc1 | -3% | ?
COc1ccc(Cn2c(=O)c3oc4ccccc4c3n(CC(=O)Nc3cc(C)cc(C)c3)c2=O)cc1 | -1% | -16%
O=C(/C=C/Nc1ccc(S(=O)(=O)Nc2ncccn2)cc1)c1ccc(Cl)c(Cl)c1 | -5% | 32µM*
O=[N+]([O-])c1cc([N+](=O)[O-])c2ccccc2c1 | -5% | -4%
Cc1cc(C=C(C#N)C#N)c(C)n1-c1ccccc1 | -1% | -1%
Cc1ccc(OCC(=O)Nc2ccc(O)c(-c3nc4ccccc4o3)c2)cc1 | -2% | 4µM*
Cc1ccc(-c2cn3c(n2)sc2cc(C(=O)NC4CCCCC4)ccc23)cc1 | -2% | 4%
CCCCCOC(=O)CSc1ncnc2c1sc1nc(N3CCOCC3)c3c(c12)CCCC3 | -1% | 11%
CCOc1ccc(/C=C/c2nc(C#N)c(N3CCCCC3)o2)cc1 | 1% | -2%
COc1ccc(S(=O)(=O)c2nnn(-c3ccccc3F)c2C)cc1 | -2% | -14%
Cc1cccc(OCCCSc2nc(-c3ccc(C(C)(C)C)cc3)nc3cc(=O)[nH]n23)c1C | -11% | 10µM*
COc1ccc(-c2nc(C(=O)Nc3cccc(C(C)=O)c3)nn2-c2ccc(Cl)cc2)cc1 | -3% | -20%
COc1ccc(N2CCC(CNS(=O)(=O)c3cccc(C(F)(F)F)c3)C2)cc1 (stereo not drawn) | -5% | 25µM*
COc1ccccc1C(=O)NCC(=O)OC(C)C(=O)NC(=O)NC1CCCCC1 (stereo not drawn) | 8.9µM* | 10µM*
COC(=O)c1ccc(NC(=O)C2CCN(S(=O)(=O)c3ccc4c(c3)CCCN4C(C)=O)CC2)cc1 | -5% | ?
Oc1ccc2ccccc2c1/C=C\c1ccc2c(Br)cc(Br)c(O)c2n1 | 1% | 3.2µM*
Cc1ccc(N(CC(=O)N/N=C/c2ccc(OC3CSC3)cc2)S(=O)(=O)c2ccccc2)c(C)c1 | -5% | 16µM*
COc1ccccc1CN1CCCC2(CCN(C(=O)c3ccncc3)CC2)C1 | 2% | 4%
SMILES | Cruzain inh Det | Cruzain inh noDet
Cc1cccc(NC(=O)CSc2nnc([C@@H](N)Cc3c[nH]c4ccccc34)o2)c1C | 13µM* | 13µM*
O=C(CN1C(=O)C2C3CCC(C3)C2C1=O)OCC(=O)c1cccc([N+](=O)[O-])c1 (stereo not drawn) | 0% | -11%
O=C(NCc1ccco1)c1ccc2c(c1)N(Cc1ccccc1F)C(=O)c1ccccc1S2(=O)=O | -2% | -16%
Cc1nn(CCCC(=O)Nc2ccccc2C(F)(F)F)c(=O)c2c1sc1ccccc12 | -3% | 2%
COc1ccc(Cc2nnc(NC(=O)c3ccc(Cl)c([N+](=O)[O-])c3)s2)cc1 | 7% | 16µM*
COCCc1nn2c(=O)cc(COC(=O)C(c3ccccc3)c3ccccc3)nc2s1 | -9% | ?
CC(C)C1=Nc2cccc3cccc(c23)N1 | 1% | -10%
Cc1ccc2nc(-c3ccc(NC(=O)CSc4ccccc4)cc3)[nH]c2c1 | 10µM* | ?
O=C(CSc1nnc2c3ccccc3c3ccccc3c2n1)Nc1ccccc1F | -17% | 7.9µM*
N#C/C(=C\c1ccc(-c2ccc(F)cc2F)o1)c1nc2ccccc2[nH]1 | -5% | 13µM*
Cc1ccc(NC(=O)c2nc(S(C)(=O)=O)ncc2N(Cc2ccco2)Cc2ccccc2F)c(C)c1 | -3% | 1%
Cc1ccc2nc(-c3cc(N)cc(N)c3)oc2c1 | -1% | ?
Cc1cccc(-n2ncc3c(Nc4ccc(C)c(Cl)c4)ncnc32)c1 | 3% | 14%
CSCC[C@H](C=O)NC(=O)[C@H](CC(C)C)NC(=O)[C@H](CC(C)C)NC(C)=O | 0.0028µM* | 0.0025µM*
CCOc1ccc(S(=O)(=O)NCC(c2ccc(N(C)C)cc2)N2CCCC2)cc1 (stereo not drawn) | -4% | 11%
CCCCOc1ccc(C(=O)Nc2ccc3c(c2)N(C(C)=O)CCC3)cc1 | 0% | -11%
Cc1cccc(-n2ncc(C(=O)N3CCN(Cc4ccccc4)CC3)c2C2CCN(C(=O)OC(C)(C)C)CC2)c1 | -4% | ?
COc1ccc(C=Nc2cccc3c(=O)[nH][nH]c(=O)c23)c2ccccc12 | -10% | 32µM*
CCN(CC)S(=O)(=O)c1ccc(Cl)c(NC(=O)COC(=O)c2c(C)noc2C)c1 | 0% | 3%
CCC(C)NC(=O)c1cc2n(n1)CCCN(Cc1ccc(C)cc1)C2=O (stereo not drawn) | -1% | 21%
O=C1NC(c2ccccc2)=N/C1=C/c1ccco1 | -8% | 0%
O=C(OCc1nc2ccccc2s1)c1cccs1 | 0% | -4%
CC(=O)c1c(C)[nH]c(C(=O)CSc2nnc(-c3ccccc3)n2Cc2ccc3c(c2)OCO3)c1C | 3% | 12%
COc1ccc(-c2nc3n(n2)C(c2ccccc2OC)C(C(=O)Nc2cccnc2)=C(C)N3)cc1 (stereo not drawn) | -6% | ?
CNC(=O)c1c(N)sc2c1CCCCC2 | -16% | -15%
Cc1cccc2cc(C#N)c(SCC(=O)NNC(=O)Cc3ccccc3)nc12 | 5% | 25µM*
CCCN(C(=O)c1cc2c(=O)oc3ccccc3c2s1)c1ccccc1C | -1% | 6%
O=C(CCNC(=O)c1ccccc1)Oc1ccc([N+](=O)[O-])cc1 | -22% | 25µM*
CCc1ccccc1NC(=O)Cn1c(=O)nc(-c2ccccc2)c2ccccc21 | -3% | -7%

Screening data as filed in PubChem.
